Experimental data published in PubChem BioAssay (NCATS).
Where “and” joins values, the source holds several entries; their conditions need not be identical. Equal values may be shown once. Records with an inconclusive call do not appear. Calls of active or inactive are those of the source. Unless noted, calls come from the whole dose curve; as a rule, active = well fitted curve in the direction sought with a large enough effect; inconclusive = small, poorly fitted or top-dose-only effect, or another doubt; inactive = no such curve, though single readings can be large; an effect the other way counts as inactive or inconclusive.

Columns and labels:
[1] = Cytotoxicity counterscreen for NFkB agonists and antagonists (AID 624476);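 note: cells exposed to compound for 48 hours; % is set by controls: 0 for no effect and ±100 for the full control effect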
[2] = qHTS Assay for Identification of Small Molecule Agonists for NFkB Signaling Pathway. (AID 624478);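 note: compounds tested together with TNF alpha at its EC50 of 10 pM; 0% is about no effect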
Procedure, shortened: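 ME-180 cervical carcinoma, stable NFkB-RE beta-lactamase reporter; 1000 cells/well, overnight attachment; cpd + TNF alpha 10 pM final, 5 h 37 C; LiveBLAzer 2 h RT; FRET 460/530 nm, ex 405 nm.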

[3] = Cell Proliferation Assay against the TMD8 Cell Line (AID 651645); details: TMD8 DLBCL cell line proliferation/viability; at 46.1 µM (top of the series) unless noted;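 note: cells exposed to compound for 48 h before reading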
Procedure, shortened: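 TMD8 cells, 500/well in RPMI with 5% FBS, dosed immediately and grown 48 h at 37 C, 5% CO2. CellTiter-Glo luminescence normalised to DMSO 100% and 9.2 uM bortezomib (final) 0%.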

[4] = Cell Proliferation Assay against the TMD8 Cell Line (Caspase readout at 8 hrs) (AID 651713);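 note: 0% = DMSO and 100% = 9.2 µM bortezomib caspase signal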
Procedure, shortened: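 Seed log-phase TMD8 cells, add compound by pin tool, incubate 8 h at 37C under 5% CO2, equilibrate to room temperature, add Caspase-Glo, wait 15 min, read luminescence; percent activity uses DMSO and 9.2 uM bortezomib controls.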

[5] = qHTS Assay for Identification of Small Molecule Antagonists for NFkB Signaling Pathway. (AID 624479; calls by dose curve;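 note: pathway stimulated with TNF alpha; % is set by controls: 0 for no effect and ±100 for the full control effect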)
[6] = Cell Proliferation Assay against the HBL1 Cell Line (AID 651646); details: HBL1 DLBCL cells; at 92.2 µM (top of the series) unless noted;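 note: cells exposed to compound for 48 h before reading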
Procedure, shortened: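 HBL1 ABC DLBCL cells, 500/well in RPMI with 5% FBS, treated for 48 h at 37C. Viability read by CellTiter-Glo luminescence, normalized to DMSO as 100% and 9.2 uM bortezomib as 0%.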

[7] = Cell Proliferation Assay against the TMD8 Cell Line (Caspase readout at 16 hrs) (AID 651712); details: TMD8 lymphoma cells, caspase activation luminescence; note: potency is the fitted concentration of half-maximal effect
Procedure, shortened: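 TMD8 cells in RPMI with 5% FBS were treated with compound for 16 h at 37 C, then caspase 3/7 activation was read by Caspase-Glo luminescence. Percent activity was scaled to DMSO (0%) and 9.2 uM bortezomib final (100%).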

[8] = qHTS assay for small molecule agonists of the antioxidant response element (ARE) signaling pathway (AID 651741; active = well fitted activation curve with a large enough effect in the signal ratio; the % refers to the signal ratio; note: potency is the fitted concentration of half-maximal effect; for activation: % of control where 0% means no effect)
Procedure, shortened: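 CellSensor ARE-bla HepG2 cells (2,000/well) carrying ARE-driven beta-lactamase, exposed 16 h at 37 C. LiveBLAzer B/G FRET substrate added for 2 h at room temperature; fluorescence intensity read.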

[9] = qHTS assay for small molecule activators of the nuclear factor-kappa B (NF-kB) signaling pathway (AID 651749; active = well fitted activation curve with a large enough effect in the signal ratio; the % refers to the signal ratio; note: % of control where 0% means no effect); details: NF-kB-bla ME-180 cells, beta-lactamase FRET ratio, 16 h; stronger effect = higher value
Procedure, shortened: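 NF-kB-bla ME-180 cells carrying a beta-lactamase reporter under an NF-kB response element, 2,000 cells/well, exposed to compound for 16 hr at 37C; FRET-based beta-lactamase fluorescence read-out of pathway activation.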

[10] = qHTS assay for small molecule disruptors of the mitochondrial membrane potential - 5 hr assay (AID 651755; calls by dose curve; note: nearly all actives have a fitted effect of over 40% in size; note: potency is the fitted concentration of half-maximal effect)
Procedure, shortened: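 HepG2 cells (2,000/well), attached overnight, exposed to compound 5 hr at 37C, then Mito-MPS dye 30 min. Fluorescence read for monomers (490/535 nm) and aggregates (540/590 nm).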

[11] = qHTS assay to identify small molecules that stimulate interleukin-8 (IL-8) secretion (AID 651758; active = well fitted activation curve with a large enough effect in the signal ratio; the % refers to the signal ratio; note: potency is the fitted concentration of half-maximal effect)
Procedure, shortened: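 THP-1 cells (2000/well) exposed to compound 16 h at 37 C; secreted IL-8 then detected by HTRF with cryptate- and XL665-labelled anti-IL-8 antibody pair after 1-3 h at room temperature.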

[12] = biological target: Peroxisome proliferator-activated receptor alpha (Homo sapiens) (UniProt Q07869); assay: qHTS assay for small molecule agonists of the peroxisome proliferator-activated receptor alpha (PPARalpha) signaling pathway (AID 651778); details: PathHunter PPARalpha complementation, chemiluminescence, 6 h; max response: stronger effect = higher value; note: % of control where 0% means no effect
Procedure, shortened: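 Enzyme-fragment complementation assay in which ligand-bound PPARalpha translocates and forms an active enzyme that generates chemiluminescence. Cells were plated overnight, exposed to compound for 6 hr at 37 C, and then given detection reagent for 60 min at room temperature.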

[13] = biological target: Nuclear receptor ROR-gamma (Homo sapiens) (UniProt P51449); assay: qHTS assay for small molecule antagonists of the retinoid-related orphan receptor gamma (ROR-gamma) signaling pathway (AID 651802); note: nearly all actives have a fitted effect of over 60% in size; note: potency is the fitted concentration of half-maximal effect
Procedure, shortened: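 CHO, TET-inducible ROR + RORE-LUC reporter, 1536-well qHTS. Compound pinned, doxycycline added, 16hr 37C/5% CO2. ONE-Glo, 30 min RT, luminescence; signal drop scored as antagonism.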

[14] = qHTS assay for small molecule activators of the p53 signaling pathway (AID 651743; active = well fitted activation curve with a large enough effect in the signal ratio, not every such curve was filed as active; the % refers to the signal ratio; note: % of control where 0% means no effect); details: HCT-116 p53RE-bla, beta-lactamase FRET ratio, 16 h; activation: stronger effect = higher value
Procedure, shortened: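 p53RE-bla HCT-116 cells carrying a beta-lactamase reporter under p53 response elements were exposed to compounds for 16 hours at 37 C. Reporter activity read as fluorescence after 2 hours at room temperature with LiveBLAzer B/G FRET substrate.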

[15] = biological target: Tumor necrosis factor (Homo sapiens) (UniProt P01375); assay: qHTS assay to identify small molecules that stimulate Tumor Necrosis Factor-alpha (TNF-alpha) secretion (AID 651757; active = well fitted curve in the direction sought with a large enough effect in the signal ratio; the % refers to the signal ratio; note: 0% is about no effect)
Procedure, shortened: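 Read-out is HTRF, a TR-FRET sandwich of cryptate- and XL665-labeled anti-TNF-alpha antibodies detecting cytokine secreted by THP-1 cells. Cells had been incubated with test compounds at 37 C for 17 hrs beforehand.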

[16] = qHTS assay for environmental chemicals that activate the Aryl hydrocarbon Receptor (AhR) signaling pathway (AID 651777); details: 1A2-DRE human hepatoma cells, luciferase, 24 h; activation: stronger effect = higher value; note: % of control where 0% means no effect; nearly all actives have a fitted effect of over 15% in size
Procedure, shortened: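 Concentration–response screening used 1,200 1A2-DRE cells per well, 24 hr compound exposure (37 C, 5% CO2), and One-Glo luminescence as the AhR-driven CYP1A2 reporter signal.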

Chain of Peroxisome proliferator-activated receptor alpha (Homo sapiens) (Q07869 whole entry, looked up, the tested form may be a part): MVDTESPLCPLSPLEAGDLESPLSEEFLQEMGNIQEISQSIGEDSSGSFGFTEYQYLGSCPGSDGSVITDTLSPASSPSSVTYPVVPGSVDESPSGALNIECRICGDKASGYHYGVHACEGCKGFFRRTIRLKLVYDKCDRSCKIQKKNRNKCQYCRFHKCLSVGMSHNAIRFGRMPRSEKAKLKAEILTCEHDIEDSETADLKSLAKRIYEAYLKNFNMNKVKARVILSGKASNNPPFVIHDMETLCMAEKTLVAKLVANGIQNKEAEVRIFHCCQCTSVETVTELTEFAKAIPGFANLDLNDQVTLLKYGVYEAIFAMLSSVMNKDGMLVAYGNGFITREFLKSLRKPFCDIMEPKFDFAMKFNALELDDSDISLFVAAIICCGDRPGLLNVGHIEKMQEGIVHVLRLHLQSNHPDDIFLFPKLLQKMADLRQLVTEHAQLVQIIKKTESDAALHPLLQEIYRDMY
Chain of Nuclear receptor ROR-gamma (Homo sapiens) (P51449 whole entry, looked up): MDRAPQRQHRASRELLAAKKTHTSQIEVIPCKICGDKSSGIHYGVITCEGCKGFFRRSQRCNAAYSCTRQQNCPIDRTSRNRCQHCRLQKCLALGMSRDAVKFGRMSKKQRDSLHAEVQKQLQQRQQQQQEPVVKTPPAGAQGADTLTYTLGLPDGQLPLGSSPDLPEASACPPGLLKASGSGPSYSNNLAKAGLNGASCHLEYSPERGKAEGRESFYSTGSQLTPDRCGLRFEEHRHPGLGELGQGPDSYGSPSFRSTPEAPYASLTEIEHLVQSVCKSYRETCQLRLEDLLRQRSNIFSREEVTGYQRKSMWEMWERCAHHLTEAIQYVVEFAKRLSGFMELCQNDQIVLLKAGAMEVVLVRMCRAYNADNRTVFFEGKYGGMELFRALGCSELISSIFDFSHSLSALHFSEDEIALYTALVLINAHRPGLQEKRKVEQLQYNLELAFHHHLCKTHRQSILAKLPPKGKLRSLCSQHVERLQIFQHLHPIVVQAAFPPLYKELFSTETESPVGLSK
Chain of Tumor necrosis factor (Homo sapiens) (P01375 whole entry, looked up): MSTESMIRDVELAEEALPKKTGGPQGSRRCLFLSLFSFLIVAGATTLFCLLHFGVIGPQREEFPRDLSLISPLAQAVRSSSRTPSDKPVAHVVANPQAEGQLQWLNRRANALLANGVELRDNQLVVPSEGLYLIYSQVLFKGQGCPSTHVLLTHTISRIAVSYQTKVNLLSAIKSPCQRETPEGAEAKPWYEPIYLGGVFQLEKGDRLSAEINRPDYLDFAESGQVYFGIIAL

COc1cc2c(cc1O)CC[C@@H]1[C@@H]2CC[C@]2(C)[C@@H](O)CC[C@@H]12
Potency [1]: inactive
outcome [2]: inactive
viability (% of control) [3]: 24.3%
Potency [4]: inactive

Nc1ccn([C@@H]2O[C@H](CO)[C@@H](O)C2(F)F)c(=O)n1
Potency [1]: inactive
outcome [2]: inactive
Potency [5]: inactive
viability (% of control) [3]: 1.47% [at 92.2 µM]
viability, percent of control [6]: 55.7%
Potency [7]: 0.0382 µM (active)

Oc1ccc(O)cc1
Potency [8]: 2.11 µM (active)
activation [9]: -1.26% (inactive)
Potency [10]: inactive
Potency [11]: 66.8 µM (active)
max response [12]: -2.94% (inactive)
Potency [13]: 10.6 µM (active)

C[C@]12CC[C@@H]3c4ccc(O)cc4CC[C@H]3[C@@H]1CC[C@@H]2O
activation [14]: 8.17% (inactive)
outcome [15]: inactive
activation [16]: 1.98% (inactive)
max response [12]: 0.86% (inactive)
Potency [13]: 33.5 µM (active)

C=CCc1ccc(O)c(OC)c1
Potency [8]: inactive
activation [14]: 0.303% (inactive) and -4.38% (inactive)
outcome [15]: inactive
activation [16]: 1.13% (inactive) and 0.0788% (inactive)
max response [12]: -0.867% (inactive) and -4.24% (inactive)
Potency [13]: inactive

CN(C)/N=N/c1nc[nH]c1C(N)=O
Potency [8]: inactive
Potency [11]: 75 µM (active)
activation [16]: 1.65% (inactive)
max response [12]: -3.55% (inactive)
Potency [13]: inactive

CCCCCCc1ccc(O)cc1O
Potency [8]: 66.8 µM (active)
activation [14]: 7.68% (inactive) and 3.42% (inactive)
Potency [10]: 37.6 µM (active)
outcome [15]: inactive
activation [16]: 1.13% (inactive) and 0.133% (inactive)
max response [12]: -0.464% (inactive) and 3.82% (inactive)

C[C@H]1C[C@H]2[C@@H]3CCC4=CC(=O)C=C[C@]4(C)[C@@]3(Cl)[C@@H](O)C[C@]2(C)[C@@]1(O)C(=O)CO
activation [14]: -5.8% (inactive)
activation [16]: 0.38% (inactive)
max response [12]: 3.36% (inactive)
